# Measured values from PubChem BioAssay (NCI).
# The panel holds about 83,000 compounds, 20% with a hit somewhere; the sample as a whole holds those more often.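 Results are percent growth after 48 hours of single-concentration exposure. 100 means growth as in untreated cells, lower positive values show inhibition; negative values down to -100 show cell death.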 The source made the active and inactive calls. The calls were made as follows: active = growth percent below 10; inactive = the rest.
# Tested on: TK-10 renal
# Experiment: NCI-60 one-dose screen, 48 h (100 = growth as untreated, 0 = no growth, -100 = all killed)
# Settings: 10 µM unless noted
row,SMILES,growth
1,COc1ccc(/C(C)=C(\c2ccc(Cl)cc2)c2ccc(OCCN3CCCC3)cc2)cc1F,62% (inactive)
2,Nc1c(-c2nc3ccccc3c(=O)[nH]2)nnn1-c1ccc(Cl)cc1,72.6% (inactive)
3,O=C(/C=C/C12c3ccccc3C(c3ccccc31)C1C(=O)NC(=O)C12)c1ccc(Cl)cc1 (centres undefined),12.6% (inactive)
4,Clc1ccc(-c2cn(-c3ccccc3)c(-c3ccccc3)n2)cc1,92.4% (inactive)
5,COc1cc(C2C=C(c3cccc(NC(C)=O)c3)Nc3ncnn32)cc(OC)c1OC (centres undefined),4.84% (active)
6,COc1cc(NC(=O)c2cc(O)c(CC=C(C)C)c(O)c2)cc2c1O[C@]1(C)CC[C@@H](O)C(C)(C)[C@H]1C2,56.4% (inactive)
7,Clc1ccc(/C=C/c2nc(Nc3ccc(Cl)cc3)c3ccccc3n2)cc1,121% (inactive)
8,C=C1C(=O)O[C@H]2[C@H]1CC/C(COC(=O)/C=C\C(=O)NCc1ccc(Cn3c(=O)sn(CCCC)c3=O)cc1)=C\CC[C@@]1(C)O[C@@H]21,-76.9% (active)
9,O=[N+]([O-])c1ccc2[nH]cc(-c3c4ccsc4cc4[nH]c5ccc([N+](=O)[O-])cc5c34)c2c1,30.9% (inactive)
10,CC1=NN(c2cccc(Cl)c2)C(=O)/C1=C\c1cn(CC(O)CN2CCCCC2)c2ccccc12 (centres undefined),71.7% (inactive)
11,Clc1ccc(-c2nc(NCCc3ccccc3)nc3c(NCCc4ccccc4)cnn23)cc1,60.1% (inactive)
12,O=C(C[C@@]1(O)C(=O)Nc2c(Cl)ccc(Cl)c21)c1ccc(C2CC2)cc1,70.4% (inactive)
13,CCC(O)(C(c1ccccc1)c1ccccn1)C(c1ccccc1)c1ccccn1 (centres undefined),107% (inactive)
14,Cc1nc(Nc2ccc(S(=O)(=O)Nc3cc(C)on3)cc2)c2ccccc2n1,99.7% (inactive)
15,CCOc1cc(C2C(Cl)C(=O)N2n2cnnc2)ccc1O (centres undefined),99.1% (inactive)
16,NC(=Nc1ccc(N)cc1)C(N)=Nc1ccc(N)cc1,87.3% (inactive)
17,CCCCCCCCCCCCCCCCCC1=NCCN1C(=O)OCCO,-65.4% (active)
18,NC(=S)c1csc(CCNC(=O)c2ccccc2)n1,107% (inactive)
19,O=C1CCC(N2C(=O)c3cccc(NCCCC4CCN(CCNC(=O)c5cc6c(o5)C(=O)c5ccccc5C6=O)CC4)c3C2=O)C(=O)N1 (centres undefined),-70.6% (active)
20,Nc1c(-c2nc3ccc(Br)cc3c(=O)[nH]2)nnn1-c1ccccc1,84.3% (inactive)

row,SMILES,growth
1,O=C(Oc1ccc[nH]c1=O)c1cc([N+](=O)[O-])cc([N+](=O)[O-])c1,90.3% (inactive)
2,COc1ccc(-c2cc(-c3ccc(Nc4nc(Nc5ccccc5)nc(Nc5ccc(Cl)cc5)n4)cc3)nc(N)n2)cc1,98% (inactive)
3,CSc1ccc(Cl)c(C(=O)Nc2sccc2C(N)=O)c1,158% (inactive)
4,OCCCCc1nccc2c1[nH]c1ccccc12,67.9% (inactive)
5,CCOC(=O)c1sc(-c2ccc(OS(=O)(=O)c3ccc(C(C)(C)C)cc3)c(C=O)c2)nc1C,55.8% (inactive)
6,CCOC(=O)c1cnn2c(-c3ccc(Cl)cc3)nc(NCc3ccccc3)nc12,71.3% (inactive)
7,COc1ccc(/C=C2\COc3ccc(O)cc3C2=O)cc1OC,93.1% (inactive)
8,CS(=O)(=O)c1ccc(N/N=C/c2c(-c3ccc(S(C)(=O)=O)cc3)[nH]c3ccc(F)cc23)cc1,35.2% (inactive)
9,N#Cc1cnn2c(-c3ccc(Cl)cc3)nc(NCCc3ccccc3)nc12,102% (inactive)
10,Cc1nc(Nc2cccc(NC(=O)Nc3ccc(Cl)cc3)c2)c2ccccc2n1,104% (inactive)
11,Nc1ccc(-c2cc3c(Nc4ccc(OCc5cccc(F)c5)c(Cl)c4)ncnc3s2)cc1,32.5% (inactive)
12,O=[N+]([O-])c1ccc(-c2cc3c(Nc4ccc(Sc5nc6ccccc6s5)c(Cl)c4)ncnc3s2)cc1,48.2% (inactive)
13,C=C1c2c(C)nn(-c3ccc(O)cc3)c2N(C)C23C[C@@H]1C1(C)c4c(C)nn(-c5ccc(O)cc5)c4N(C)C(C)(C[C@H]12)C3 (some centres undefined),57.3% (inactive)
14,CN(C)CCC(O)(Cc1ccccc1)c1ccccc1 (centres undefined),93.8% (inactive)
15,NS(=O)(=O)c1cnccc1-n1ccc(=O)c(S(N)(=O)=O)c1,83.8% (inactive)
16,Oc1[nH]c2ccccc2c1/C=c1/cc2c(c(-c3ccc(F)cc3)n1)=Nc1ccccc1-2,16.3% (inactive)
17,COc1cc(/C=C/C(=O)c2ccc(Nc3nc(Nc4ccccc4)nc(Nc4ccc(Cl)cc4)n3)cc2)cc(OC)c1OC,74.7% (inactive)
18,CCOC(=O)C1=C(C)NC(SCc2nnc(-c3ccc(Cl)cc3)o2)=NC1c1ccc(Cl)cc1Cl (centres undefined),79.4% (inactive)
19,CCCCN(Cc1ccc(C(=O)NO)cc1)C(=O)Nc1ccc(OCCCCCCCCCn2cc(CCCCC(=O)N[C@H](C(=O)N3C[C@H](O)C[C@H]3C(=O)NCc3ccc(-c4scnc4C)cc3)C(C)(C)C)nn2)cc1,87.6% (inactive)
